# PubChem BioAssay
# Active and inactive are the calls of the source. Unless noted, how the calls were made is not given here.
# How the values were obtained:
# [1] = A549 cell viability effects, profiling panel, calcein-AM fluorescence, 48 h, basal (AID 1162); details: higher = more signal; further: test concentration not given here
# [2] = adipocyte viability effects, profiling panel, cell-based, 3T3-L1 adipocytes, calcein-AM fluorescence, 48 h, basal (AID 1163); details: 3T3-L1 adipocytes viability, higher = more signal; further: test concentration not given here
# [3] = HepG2 cell viability effects, profiling panel, calcein-AM fluorescence, 48 h, basal (AID 1164); details: higher = more signal; further: test concentration not given here
# [4] = MM1S cell viability effects, profiling panel, calcein-AM fluorescence, 48 h, basal (AID 1165); details: higher = more signal;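 further: viability of MM1S multiple myeloma cells under basal unstimulated conditions; test concentration not given here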
# [5] = basal RPMI8226 viability, no added stimulus, profiling panel, cell-based, calcein-AM fluorescence, 48 h, PK04 Diversity Set (AID 1166); details: RPMI8226 myeloma viability, higher = more signal;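 further: cells grown under basal conditions without added stimulus; test concentration not given here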
# [6] = basal HepG2 mitochondrial membrane potential changes, profiling panel, cell-based, JC-1 fluorescence, 24 h, 100 nL compound (AID 1167); details: higher = more signal; further: test concentration not given here
# [7] = basal 3T3-L1 adipocyte mitochondrial potential changes, profiling panel, cell-based, JC-1 fluorescence, 3T3-L1 adipocytes, 24 h, 100 nL compound (AID 1168); details: JC-1 mitochondrial fluorescence, higher = more signal, called active from +8 up or from −8 down; further: test concentration not given here
# [8] = basal RPMI8226 mitochondrial membrane potential changes, profiling panel, cell-based, JC-1 fluorescence, 24 h, 100 nL compound (AID 1169); details: RPMI8226 myeloma, JC-1 mitochondrial potential fluorescence, higher = more signal; further: test concentration not given here
# [9] = basal MM1S mitochondrial membrane potential changes, profiling panel, cell-based, JC-1 fluorescence, 24 h, 100 nL compound (AID 1170); details: higher = more signal; further: test concentration not given here
# [10] = A549 lung cancer cell viability effects, profiling panel, resazurin fluorescence, 24 h, PK04 Diversity Set (AID 1171); details: higher = more signal, called active from +8 up or from −8 down; further: test concentration not given here
# [11] = HepG2 liver cancer cell viability effects, profiling panel, resazurin fluorescence, 24 h, PK04 Diversity Set (AID 1172); details: higher = more signal; further: test concentration not given here
# [12] = basal S. cerevisiae growth modulation, no modifier, primary screen, OD600, strain BY4716, 24 h, basal condition (AID 1173); details: OD600, 24 h, higher = more signal, called active from +8 up or from −8 down
# [13] = MM1S myeloma cell viability, profiling panel, resazurin fluorescence, basal, 24 h, PK04 Diversity Set (AID 1174); details: higher = more signal, called active from +8 up or from −8 down;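 further: MM1S multiple myeloma cell line; test concentration not given here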
# [14] = target: Dihydroorotate dehydrogenase (quinone), mitochondrial (Plasmodium falciparum (isolate 3D7)) (UniProt Q08210); assay: PfDHODH enzyme inhibitors, primary screen, biochemical, C-terminal His tag, absorbance 600 nm (AID 1175); details: DCIP absorbance 600 nm, higher = more signal, called active from +8 up or from −8 down;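 further: recombinant parasite enzyme with a five histidine tag at its C terminus; test concentration not given here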
# Dihydroorotate dehydrogenase (quinone), mitochondrial (Plasmodium falciparum (isolate 3D7)), sequence (Q08210 whole entry, looked up): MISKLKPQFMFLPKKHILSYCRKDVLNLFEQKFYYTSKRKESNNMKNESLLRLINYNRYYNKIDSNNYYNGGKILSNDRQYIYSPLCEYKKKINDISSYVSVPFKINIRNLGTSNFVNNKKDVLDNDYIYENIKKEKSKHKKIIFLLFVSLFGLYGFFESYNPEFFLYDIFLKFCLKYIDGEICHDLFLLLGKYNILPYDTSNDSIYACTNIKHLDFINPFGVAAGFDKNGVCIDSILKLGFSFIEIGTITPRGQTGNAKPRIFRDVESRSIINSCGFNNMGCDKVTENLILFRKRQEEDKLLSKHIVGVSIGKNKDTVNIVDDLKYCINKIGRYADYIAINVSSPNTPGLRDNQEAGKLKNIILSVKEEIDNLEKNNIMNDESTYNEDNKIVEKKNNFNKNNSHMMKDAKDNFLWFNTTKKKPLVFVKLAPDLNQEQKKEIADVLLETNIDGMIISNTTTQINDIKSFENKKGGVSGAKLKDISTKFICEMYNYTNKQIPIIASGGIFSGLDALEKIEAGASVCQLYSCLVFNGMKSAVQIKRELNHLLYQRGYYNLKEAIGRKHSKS
# [15] = P. aeruginosa biofilm formation inhibitors, primary screen, strain PAO1, LB-PBS medium, absorbance 600 nm (AID 1176); further: test concentration not given here; details: P. aeruginosa PAO1 growth/biofilm, A600, 12 h; higher = more signal
# [16] = S. cerevisiae RM11-1a growth modifiers, primary screen, strain RM11-1a, OD600, basal, 24 h (AID 1177); details: OD600, 24 h, higher = more signal, called active from +8 up or from −8 down;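 further: cultures grown under basal conditions with no added stressor; test concentration not given here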
# [17] = E. coli acrAB mutant growth effects, primary screen, E. coli filamentation inducers, strain DRC39, OD650, 24 h (AID 1178); details: higher = more signal, called active from +8 up or from −8 down;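 further: growth measured as culture turbidity by optical density at 650 nm; test concentration not given here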
# [18] = E. coli acrAB mutant growth effects, primary screen, E. coli filamentation inducers, strain DRC39, OD650, 48 h (AID 1179);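 further: screen aims at cell division blockers that make cells filament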; details: E. coli DRC39 delta-acrAB growth, higher = more signal, called active from +8 up or from −8 down
# [19] = RPMI8226 myeloma cell viability, profiling panel, resazurin fluorescence, basal, 24 h, PK04 Diversity Set (AID 1180); details: higher = more signal;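 further: RPMI8826 multiple myeloma cell line at 5000 cells per well; test concentration not given here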
# [20] = target: E3 ubiquitin-protein ligase XIAP (Homo sapiens) (UniProt P98170); assay: XIAP binders, primary screen, biophysical, small-molecule microarray, fluorescence 635 nm (AID 1181); details: small-molecule microarray binding, higher = more signal;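 further: score merges 667 nm emission and signal to noise over triplicate slides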
# E3 ubiquitin-protein ligase XIAP (Homo sapiens), sequence (P98170 whole entry, looked up): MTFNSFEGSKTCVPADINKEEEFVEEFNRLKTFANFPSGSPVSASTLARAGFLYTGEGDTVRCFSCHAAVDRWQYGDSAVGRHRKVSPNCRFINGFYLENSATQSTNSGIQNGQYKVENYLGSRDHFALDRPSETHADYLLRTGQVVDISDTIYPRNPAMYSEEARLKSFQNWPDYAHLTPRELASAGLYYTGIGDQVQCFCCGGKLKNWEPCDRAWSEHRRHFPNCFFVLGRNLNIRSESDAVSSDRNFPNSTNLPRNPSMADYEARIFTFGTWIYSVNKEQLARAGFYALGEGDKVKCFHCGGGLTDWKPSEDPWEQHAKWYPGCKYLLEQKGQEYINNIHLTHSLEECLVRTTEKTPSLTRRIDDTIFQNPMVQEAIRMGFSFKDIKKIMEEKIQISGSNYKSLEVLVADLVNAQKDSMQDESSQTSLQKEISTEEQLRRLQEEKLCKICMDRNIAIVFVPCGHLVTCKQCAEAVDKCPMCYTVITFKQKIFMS
SMILES,z-score [1],z-score [2],z-score [3],z-score [4],z-score [5],z-score [6],z-score [7],z-score [8],z-score [9],z-score [10],z-score [11],z-score [12],z-score [13],composite z-score [14],z-score [15],z-score [16],z-score [17],z-score [18],z-score [19],composite z-score [20]
CCOC(=O)[C@H](CC(C)C)NC(=O)CCC1CC(OC(=O)NCCc2ccc(F)cc2)CC2(CCCC(COC(=O)NCCc3ccccc3OC)O2)O1 (stereo not given in full),0.239,-0.227,-0.204,-1.35,-1.41,0.481,0.293 (inactive),-0.106,-0.878,-0.311 (inactive),-0.285,-0.376 (inactive),0.311 (inactive),-0.991 (inactive),0.45 (inactive),0.354 (inactive),0.61 (inactive),0.376 (inactive),0.441,-0.0565
CO[C@@H]1COC(=O)CC=C[C@@H](C)[C@@H]2C=C[C@H](O)[C@@H](COC(=O)CC=C[C@H]1C)O2,1.26,0.392,0.764,0.425,0.448,0.598,0.967 (inactive),-0.31,0.658,0.0324 (inactive),0.807,-1.65 (inactive),0.992 (inactive),-0.0239 (inactive),0.765 (inactive),-0.72 (inactive),0.619 (inactive),0.799 (inactive),0.366,0.0177
CCOC(=O)[C@H](Cc1ccccc1)NC(=O)CCC1CC(OC(=O)NCCc2ccc(F)cc2)CC2(CCCC(COC(=O)NCCc3ccccc3OC)O2)O1 (stereo not given in full),-0.793,-0.702,0.492,-2.99,-1.42,0.723,0.3 (inactive),0.165,-1.02,-0.301 (inactive),-0.0425,0.456 (inactive),-0.288 (inactive),-0.732 (inactive),0.626 (inactive),0.476 (inactive),-0.0222 (inactive),-1.19 (inactive),0.0228,-0.0796
O=C(NN=C1C[C@@H](O)[C@@H](O)[C@@H]2[C@@H]3C(=O)N(C4CCCCC4)C(=O)[C@@H]3CC[C@@H]12)OCc1ccccc1,0.225,0.487,0.621,0.495,-0.697,-0.502,-0.247 (inactive),-0.369,-0.309,-0.24 (inactive),-0.141,-0.922 (inactive),-0.0864 (inactive),-0.223 (inactive),-0.814 (inactive),0.0487 (inactive),0.193 (inactive),0.332 (inactive),-0.678,-0.505
CCOC(=O)[C@H](Cc1ccccc1)NC(=O)CCC1CC(OC(=O)NCCc2ccc(F)cc2)CC2(CCCC(COC(=O)NCC3CCCCC3)O2)O1 (stereo not given in full),1.35,-0.78,0.901,-3.14,0.219,0.809,0.367 (inactive),-0.0221,-1.29,0.384 (inactive),0.211,-0.362 (inactive),0.368 (inactive),-0.189 (inactive),0.781 (inactive),0.869 (inactive),0.828 (inactive),1.21 (inactive),0.772,-0.0009
Cc1cc2c(nc1C)CCCCN2CC(C)ON=C1[C@H]2CCn3c(=O)n(-c4ccccc4)c(=O)n3[C@H]2[C@H](O)[C@@H]2O[C@H]12 (stereo not given in full),-0.333,-0.0663,0.305,-0.767,-1.21,-0.439,-0.521 (inactive),0.407,-0.974,-1.53 (inactive),-1.22,-0.683 (inactive),-3.13 (inactive),-0.498 (inactive),-0.525 (inactive),0.722 (inactive),0.588 (inactive),1.2 (inactive),-0.459,-0.327
O=C1C=C[C@@H](O)[C@@H]2[C@@H]3C(=O)N(c4ccc(F)cc4F)C(=O)[C@@H]3CC[C@@H]12,0.0767,0.244,1.04,0.157,-1.1,0.991,0.46 (inactive),-0.322,0.921,-1.47 (inactive),-0.862,-1.76 (inactive),-0.138 (inactive),-1.11 (inactive),0.565 (inactive),-2.01 (inactive),-0.664 (inactive),-0.52 (inactive),-0.956,-0.102
CCN1C(=O)[C@@H]2[C@H]3C(=CC[C@@H]2C1=O)C1(OCCCO1)[C@H]1O[C@H]1[C@H]3O,-4.56,-1.03,-4.61,-3.56,-3.24,-3.62,-5.63 (inactive),-1.04,-3.04,-3.14 (inactive),-2.61,-9.39 (active),-8.78 (active),-18.3 (active),2.64 (inactive),1.15 (inactive),-0.124 (inactive),-0.985 (inactive),-5.89,-0.141
Cc1cc2c(nc1C)CCCN2CC(O)CN1CCCc2nc(C)c(C)cc21,-0.254,-0.0412,-0.949,-0.0227,0.391,0.00162,-0.414 (inactive),-0.108,0.382,0.189 (inactive),0.269,0.0477 (inactive),-0.644 (inactive),0.0382 (inactive),0.979 (inactive),0.255 (inactive),-0.494 (inactive),-0.242 (inactive),0.399,1.12
CC(C)=NOC[C@@H](C)[C@H](OCc1ccccc1)C(C)C,0.108,0.311,-0.0481,-0.313,-0.556,-0.0858,0.0392 (inactive),-0.279,0.503,-0.557 (inactive),-0.593,0.201 (inactive),-0.572 (inactive),0.444 (inactive),-0.115 (inactive),0.536 (inactive),-0.161 (inactive),-0.339 (inactive),0.887,0.0077
CCOC(=O)[C@H](CC(C)C)NC(=O)CCC1CC(OC(=O)NCCc2ccc(F)cc2)CC2(CCCC(COC(=O)NCC3CCCCC3)O2)O1 (stereo not given in full),-0.656,0.0504,-0.843,-0.222,0.444,-1.77,-0.293 (inactive),-0.168,-0.24,0.21 (inactive),1.1,0.776 (inactive),0.0789 (inactive),-0.161 (inactive),0.201 (inactive),-0.547 (inactive),-0.0313 (inactive),-1.02 (inactive),0.738,-0.153
COC(=O)CC=C[C@@H](C)[C@@H](C=NO[C@H](C)c1cn([C@H](CO)Cc2ccccc2)nn1)NS(=O)(=O)c1ccc(C)cc1,-0.775,-0.0125,-0.647,-0.0023,-0.254,-0.416,-2.46 (inactive),0.696,0.571,-0.102 (inactive),-0.891,-1.17 (inactive),-0.81 (inactive),0.0463 (inactive),0.0282 (inactive),-0.476 (inactive),0.0146 (inactive),-0.0853 (inactive),0.108,-0.206
CO[C@@H]1COC(=O)[C@H](CCSC)NC(=O)CC=C[C@@H](C)COC(=O)[C@H](C)NC(=O)CC=C[C@H]1C,0.205,0.0719,0.677,0.174,-0.0512,0.381,-0.225 (inactive),-0.226,2.32,0.767 (inactive),0.356,-1.15 (inactive),0.457 (inactive),0.262 (inactive),-0.838 (inactive),-0.224 (inactive),0.916 (inactive),0.577 (inactive),0.693,-0.324
CC(CCN1CCCCc2nc(C)c(C)cc21)=NO[C@@H](C)c1cn([C@H](CO)Cc2ccccc2)nn1,0.455,-0.374,0.0163,0.313,0.307,-1.33,-0.151 (inactive),0.878,-0.859,-0.32 (inactive),-0.841,0.102 (inactive),-1.85 (inactive),-1.55 (inactive),-0.631 (inactive),0.736 (inactive),0.882 (inactive),1.46 (inactive),-0.483,-0.127
CON=C[C@@H](NS(=O)(=O)c1ccc(C)cc1)[C@H](C)C=CCC(=O)OC,1.19,-0.951,0.244,0.561,0.226,0.271,-0.95 (inactive),-0.0325,0.0264,-0.262 (inactive),0.27,-0.146 (inactive),-0.548 (inactive),0.244 (inactive),-0.291 (inactive),0.475 (inactive),0.717 (inactive),-0.761 (inactive),-0.484,-0.0773
CCC(=O)[C@@]1(O)C(=O)N2C(=C3C(=O)OCC[C@@H]31)N(Cc1ccccc1)C(C)=C(C(=O)OC)[C@H]2c1ccccc1,-0.0783,-1.09,0.237,-0.184,0.596,-0.255,-0.0375 (inactive),-0.179,0.676,-0.342 (inactive),-0.207,-0.235 (inactive),0.327 (inactive),-1.41 (inactive),0.936 (inactive),0.273 (inactive),0.533 (inactive),-0.247 (inactive),-0.557,-0.175
CCOC(=O)[C@H](CC(C)C)NC(=O)CCC1CC(OC(=O)NCc2ccc3c(c2)OCO3)CC2(CCCC(COC(=O)NCCCN3CCCC3=O)O2)O1 (stereo not given in full),0.526,-0.268,-0.106,-0.181,0.514,0.553,0.875 (inactive),-0.838,-0.328,0.142 (inactive),0.217,-1.17 (inactive),0.595 (inactive),-1.42 (inactive),0.38 (inactive),0.564 (inactive),0.877 (inactive),0.0512 (inactive),1.24,-0.145
CC(=O)Nc1ccc([C@@H]2N[C@H](C(=O)O)CC[C@H]2C)cc1,0.858,0.122,-0.0918,0.402,-0.371,1.14,0.456 (inactive),-0.355,-0.0501,-0.542 (inactive),0.219,-0.236 (inactive),-0.106 (inactive),0.0947 (inactive),0.557 (inactive),0.237 (inactive),0.909 (inactive),0.781 (inactive),-0.625,-0.0445
